In ChEMBL document CHEMBL3988442, “University of Dundee, Small-Polar-MMV Screening Library” (2021) one finds Percent Effect data, which are given here for 40 molecules.

Structures are written as SMILES.

This assay concerns the target AMP-activated protein kinase, AMPK (Homo sapiens) (UniProt P54646+O43741+P54619+Q9UGJ0+Q9Y478+Q13131+Q9UGI9). The assay is described as follows: AMP-dependent Kinase enzyme assay. An in vitro enzyme assay that detects ADP turnover that is directly proportional to AMPK activity. This uses naive AMPK that is activated during the assay with MK-8722. Format: functional. The following applies: 30 µM. Further details: scale not given: direction of the effect not stated beside the values.
For the molecule `Cn1nc(C(=O)NCCc2ccc(OC3CCCC3)cc2)ccc1=O`, the Percent Effect is -4.35%.
Next, `COc1c(C)cnc(CN2CCCC2c2noc(C3CC3)n2)c1C` (stereo not given): -14.3%; `CCCn1cc(NC(=O)Nc2ccc(F)c(C(=O)NC)c2)cn1`: 8.23%; `NC(=O)CC1CCN(Cc2ccccc2OCC(F)(F)F)CC1`: -3.02%.
The same measure for `COc1cc(-c2cccc3c2OC(CN)C3)cc(OC)c1OC` (stereo not given): -5.11%; for `CNC(=O)C1(C)CN(S(=O)(=O)c2cccc(OC)c2)CCO1` (stereo not given): 4.63%.
Next, `CCc1c(C)nn2c(O)cc(C3CCN(C(=O)c4ccccn4)C3)nc12` (stereo not given): 4.34%.
As for `CC(C)c1nc(CSc2nnc(C3CC3)n2CC(N)=O)no1`, the Percent Effect was -5.73%.
Turning to `COc1ncc(NCc2ccc(Cl)c(Cl)c2)cc1C(N)=O`, the Percent Effect was determined as 18.2%.
The same measure for `N#CC1(C(=O)N2C[C@H]3CC[C@@H]2CN(Cc2ccncc2)C3)CCOCC1`: -2.51%.
Turning to `COc1nccc(N2CC[C@@H](N3CCN(C)CC3)[C@H](O)C2)c1C#N`, the Percent Effect is -9.72%.
Next, `COC(=O)c1ccc(Cn2cnc(C#N)n2)cc1`: 1.34%; `Cc1ccc(-c2nnn(CCN3C(=O)CCC3=O)n2)cc1`: -8.21%; `CN1CCCCC1Cc1nc2c(cc1C(N)=O)CCC2` (stereo not given): -4.26%.
With `CCC(O)CNC(=O)c1cc(COc2ccc(OC)cc2Cl)[nH]n1` (stereo not given), the Percent Effect turned out to be 2.19%.
Next, `CNC(=O)C(c1cccc(Cl)c1)C(C)C` (stereo not given): -6.65%; `CC(CO)NC(=O)Nc1ccc(CC#N)cc1` (stereo not given): -1.29%; `CN(C)S(=O)(=O)N1CCC(C(O)c2ccc(Cl)cc2)CC1` (stereo not given): 4.77%.
Consider `CN(C)C(=O)Cn1cnc2c(Br)cccc2c1=O`, for which the Percent Effect was -4.74%.
In the case of `Cc1ccc(C(NC(=O)CCCN2CCCCC2)C(=O)O)cc1` (stereo not given), the Percent Effect is 11.8%.
In the case of `COC(=O)N1CCCCC1C(=O)N1CCN(c2cccnc2)CC1` (stereo not given), the Percent Effect is -4.3%.
As for `Cc1noc(C)c1-c1cccc(C2CCN(S(=O)(=O)N(C)C)CC2)n1`, the Percent Effect came out at 5.6%.
With `Cc1cc(C2CCCN(CCc3ccc4c(c3)CCO4)C2)n[nH]1` (stereo not given), the Percent Effect turned out to be 3.65%.
Take `CCC(CO)NC(=O)c1cc(COc2ccc(OC)cc2Cl)[nH]n1` (stereo not given): the Percent Effect was -8.13%.
The same measure for `O=S(=O)(NCCCn1cccn1)c1ccc2c(c1)CCC2`: 12.2%; for `Cc1ccc(S(C)(=O)=O)cc1NCC(=O)NCCC1=CCCCC1`: 0.0953%; for `O=C(CC1=CSC2=NCCN12)N1CCCC(CCc2cccc(F)c2)C1` (stereo not given): 13.4%.
Turning to `Cc1ccc2nc(CN3CCCCC3CCn3cccn3)cn2c1` (stereo not given), the Percent Effect is 4.05%.
In the case of `Cc1nc(CN2CCC(c3cc(N4CCCC4)ncn3)CC2)cs1`, the Percent Effect is 2.88%.
The same measure for `CCC(C(=O)NC1(COC)CCCC1)n1cccn1` (stereo not given): -12%.
Turning to `CC(C)c1noc(C(C)N2CCC(c3nc4ccccc4o3)CC2)n1` (stereo not given), the Percent Effect was determined as 0.506%.
Next, `Cc1nn(C)cc1NC(=O)CN1CCN(C2CCCC2)C(=O)C1`: 16.5%; `CN(c1ncc(S(N)(=O)=O)s1)C1CCc2ccccc2C1` (stereo not given): 5.32%.
As to `CCOc1ccc(Cl)cc1CCNC(=O)Cn1nc(C)ccc1=O`, the Percent Effect was found to be 5.21%.
Consider `CC(CN1CCOC1=O)NC(=O)c1ccccc1Oc1ccccc1` (stereo not given), for which the Percent Effect was 8.72%.
As for `CS(=O)(=O)NC1CCN(Cc2coc(-c3ccc(Cl)cc3)n2)CC1`, the Percent Effect stood at 1.23%.
The same measure for `CC(C)Oc1cccc(F)c1C(C(=O)O)N1CCCC1` (stereo not given): 8.59%; for `CNC(=O)CCOC(=O)c1cccc(-n2ccc(C(F)(F)F)n2)c1`: 3.59%; for `CC(NC(=O)C1CCCCC1)c1cc(O)nc(-c2cccnc2)n1` (stereo not given): 5.58%.
For the molecule `Cc1ccc(CNC(=O)c2ccc(=O)n(C)n2)c(OCC2CC2)c1`, the Percent Effect worked out at 14.4%.
